The values that follow come from the supplement of paper PMC10382584, “Macrocyclization of linear molecules by deep learning to facilitate macrocyclic drug candidates discovery” (Nature Communications, 2023).

UniProt Q96RR4, sequence (Q96RR4 whole entry, looked up): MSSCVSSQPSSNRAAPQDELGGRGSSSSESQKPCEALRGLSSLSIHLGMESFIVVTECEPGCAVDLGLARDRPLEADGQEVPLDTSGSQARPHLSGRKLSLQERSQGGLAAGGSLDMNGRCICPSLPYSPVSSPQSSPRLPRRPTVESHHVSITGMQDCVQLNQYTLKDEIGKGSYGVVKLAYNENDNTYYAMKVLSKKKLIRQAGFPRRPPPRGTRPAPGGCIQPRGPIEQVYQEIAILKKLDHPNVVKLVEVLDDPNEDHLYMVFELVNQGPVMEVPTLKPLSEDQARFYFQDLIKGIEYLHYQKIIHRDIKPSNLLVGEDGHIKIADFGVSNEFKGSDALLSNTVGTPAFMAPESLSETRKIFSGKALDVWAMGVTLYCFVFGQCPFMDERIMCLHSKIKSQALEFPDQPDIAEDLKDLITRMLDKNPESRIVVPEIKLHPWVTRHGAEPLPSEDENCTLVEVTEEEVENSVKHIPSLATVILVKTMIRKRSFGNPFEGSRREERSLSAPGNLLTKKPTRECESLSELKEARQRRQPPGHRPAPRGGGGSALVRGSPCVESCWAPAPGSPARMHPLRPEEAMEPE
UniProt Q06187, sequence (Q06187 whole entry): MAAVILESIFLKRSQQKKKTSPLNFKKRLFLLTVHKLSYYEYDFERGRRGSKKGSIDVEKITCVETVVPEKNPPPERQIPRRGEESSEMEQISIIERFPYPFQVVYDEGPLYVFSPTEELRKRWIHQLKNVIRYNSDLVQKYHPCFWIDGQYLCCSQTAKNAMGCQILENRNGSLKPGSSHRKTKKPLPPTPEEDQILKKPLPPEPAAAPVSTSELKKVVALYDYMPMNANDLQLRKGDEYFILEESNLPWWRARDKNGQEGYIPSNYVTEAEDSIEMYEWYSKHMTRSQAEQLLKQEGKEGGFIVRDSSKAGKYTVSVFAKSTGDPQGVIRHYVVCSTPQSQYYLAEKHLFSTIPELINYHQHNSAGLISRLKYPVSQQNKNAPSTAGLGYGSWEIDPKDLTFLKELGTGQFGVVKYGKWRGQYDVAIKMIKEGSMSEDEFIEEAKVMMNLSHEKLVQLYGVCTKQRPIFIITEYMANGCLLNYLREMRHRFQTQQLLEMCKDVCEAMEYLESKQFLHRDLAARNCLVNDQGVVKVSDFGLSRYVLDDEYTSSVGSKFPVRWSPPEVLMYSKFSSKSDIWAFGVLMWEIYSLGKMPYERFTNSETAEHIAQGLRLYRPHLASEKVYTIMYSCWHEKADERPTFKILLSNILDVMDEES
UniProt P27037, sequence (P27037 whole entry): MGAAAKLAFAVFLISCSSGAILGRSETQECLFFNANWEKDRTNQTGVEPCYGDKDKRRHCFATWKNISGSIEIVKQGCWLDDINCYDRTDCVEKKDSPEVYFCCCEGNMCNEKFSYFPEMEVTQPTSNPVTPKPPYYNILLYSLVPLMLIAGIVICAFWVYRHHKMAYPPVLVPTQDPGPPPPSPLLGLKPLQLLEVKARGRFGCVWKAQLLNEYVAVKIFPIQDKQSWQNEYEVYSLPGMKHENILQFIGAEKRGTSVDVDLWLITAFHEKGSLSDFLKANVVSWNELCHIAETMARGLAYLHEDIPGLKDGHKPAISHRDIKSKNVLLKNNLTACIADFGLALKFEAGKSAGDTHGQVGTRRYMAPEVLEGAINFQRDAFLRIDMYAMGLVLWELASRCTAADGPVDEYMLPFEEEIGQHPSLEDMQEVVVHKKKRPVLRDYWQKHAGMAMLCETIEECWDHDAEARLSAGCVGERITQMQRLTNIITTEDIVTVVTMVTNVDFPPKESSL
UniProt Q9H2X6, sequence (Q9H2X6 whole entry, looked up): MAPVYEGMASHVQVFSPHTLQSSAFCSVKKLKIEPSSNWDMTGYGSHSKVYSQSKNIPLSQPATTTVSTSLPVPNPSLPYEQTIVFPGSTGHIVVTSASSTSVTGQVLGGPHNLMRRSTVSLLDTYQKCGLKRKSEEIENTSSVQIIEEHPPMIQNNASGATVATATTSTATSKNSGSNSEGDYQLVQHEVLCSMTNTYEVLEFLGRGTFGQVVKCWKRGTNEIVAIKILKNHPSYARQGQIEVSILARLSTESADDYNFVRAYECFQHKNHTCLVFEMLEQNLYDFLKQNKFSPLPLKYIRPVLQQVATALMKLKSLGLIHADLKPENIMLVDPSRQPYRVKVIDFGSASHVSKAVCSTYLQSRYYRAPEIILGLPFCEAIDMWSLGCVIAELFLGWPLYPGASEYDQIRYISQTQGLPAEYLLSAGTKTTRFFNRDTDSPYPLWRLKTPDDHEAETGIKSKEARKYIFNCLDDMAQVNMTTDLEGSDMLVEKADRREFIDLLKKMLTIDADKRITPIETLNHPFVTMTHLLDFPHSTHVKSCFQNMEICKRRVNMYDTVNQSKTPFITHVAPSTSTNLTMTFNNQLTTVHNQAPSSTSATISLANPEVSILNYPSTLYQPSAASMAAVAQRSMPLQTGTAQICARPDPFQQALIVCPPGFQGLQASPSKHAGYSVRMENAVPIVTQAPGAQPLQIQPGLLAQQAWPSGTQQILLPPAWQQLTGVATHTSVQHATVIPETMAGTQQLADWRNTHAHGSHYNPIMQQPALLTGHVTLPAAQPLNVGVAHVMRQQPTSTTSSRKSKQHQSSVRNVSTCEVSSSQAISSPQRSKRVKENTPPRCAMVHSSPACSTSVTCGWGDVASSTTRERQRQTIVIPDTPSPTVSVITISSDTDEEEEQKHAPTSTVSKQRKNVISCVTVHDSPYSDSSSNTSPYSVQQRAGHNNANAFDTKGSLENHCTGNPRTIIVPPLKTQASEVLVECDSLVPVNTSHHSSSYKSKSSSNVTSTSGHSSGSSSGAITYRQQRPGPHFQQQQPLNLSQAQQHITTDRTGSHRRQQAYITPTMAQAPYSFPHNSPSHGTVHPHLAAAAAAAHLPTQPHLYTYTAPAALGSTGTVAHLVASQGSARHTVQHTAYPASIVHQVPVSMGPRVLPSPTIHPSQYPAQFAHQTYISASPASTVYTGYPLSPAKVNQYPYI
UniProt Q02779, sequence (Q02779 whole entry, looked up): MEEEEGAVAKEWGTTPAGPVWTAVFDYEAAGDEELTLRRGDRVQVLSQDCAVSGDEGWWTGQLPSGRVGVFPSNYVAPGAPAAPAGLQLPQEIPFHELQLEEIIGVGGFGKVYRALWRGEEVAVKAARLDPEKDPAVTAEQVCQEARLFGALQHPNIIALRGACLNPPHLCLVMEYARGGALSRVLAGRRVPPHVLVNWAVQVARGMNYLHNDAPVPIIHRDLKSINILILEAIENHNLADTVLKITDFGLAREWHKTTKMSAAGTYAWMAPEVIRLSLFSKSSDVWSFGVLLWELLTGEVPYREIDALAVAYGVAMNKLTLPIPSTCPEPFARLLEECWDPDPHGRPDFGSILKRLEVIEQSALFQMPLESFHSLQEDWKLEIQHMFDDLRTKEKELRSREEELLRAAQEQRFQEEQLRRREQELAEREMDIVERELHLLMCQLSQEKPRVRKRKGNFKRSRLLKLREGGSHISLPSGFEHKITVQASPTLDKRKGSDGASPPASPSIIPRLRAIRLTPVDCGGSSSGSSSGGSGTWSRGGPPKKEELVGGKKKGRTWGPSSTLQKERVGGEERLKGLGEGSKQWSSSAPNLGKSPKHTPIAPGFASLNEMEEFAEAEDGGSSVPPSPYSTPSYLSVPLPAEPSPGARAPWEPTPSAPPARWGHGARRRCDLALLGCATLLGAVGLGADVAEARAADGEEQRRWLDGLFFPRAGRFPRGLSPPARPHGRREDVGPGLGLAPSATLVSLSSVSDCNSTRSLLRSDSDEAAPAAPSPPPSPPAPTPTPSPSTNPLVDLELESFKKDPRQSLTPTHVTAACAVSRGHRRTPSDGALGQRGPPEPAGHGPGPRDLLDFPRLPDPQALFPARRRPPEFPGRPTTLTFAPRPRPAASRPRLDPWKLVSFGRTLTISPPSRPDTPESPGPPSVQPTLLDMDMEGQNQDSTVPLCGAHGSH
UniProt P50750, sequence (P50750 whole entry): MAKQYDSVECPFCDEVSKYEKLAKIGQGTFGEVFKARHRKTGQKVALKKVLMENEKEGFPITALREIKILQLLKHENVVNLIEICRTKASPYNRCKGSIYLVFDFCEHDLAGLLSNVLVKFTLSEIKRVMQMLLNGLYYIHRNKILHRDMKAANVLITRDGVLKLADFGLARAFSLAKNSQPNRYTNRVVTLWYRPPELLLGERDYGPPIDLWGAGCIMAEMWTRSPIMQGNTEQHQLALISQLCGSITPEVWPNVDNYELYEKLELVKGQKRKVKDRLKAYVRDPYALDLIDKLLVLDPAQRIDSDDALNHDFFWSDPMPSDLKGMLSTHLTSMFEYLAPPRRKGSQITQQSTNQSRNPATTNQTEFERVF
UniProt Q99755, sequence (Q99755 whole entry): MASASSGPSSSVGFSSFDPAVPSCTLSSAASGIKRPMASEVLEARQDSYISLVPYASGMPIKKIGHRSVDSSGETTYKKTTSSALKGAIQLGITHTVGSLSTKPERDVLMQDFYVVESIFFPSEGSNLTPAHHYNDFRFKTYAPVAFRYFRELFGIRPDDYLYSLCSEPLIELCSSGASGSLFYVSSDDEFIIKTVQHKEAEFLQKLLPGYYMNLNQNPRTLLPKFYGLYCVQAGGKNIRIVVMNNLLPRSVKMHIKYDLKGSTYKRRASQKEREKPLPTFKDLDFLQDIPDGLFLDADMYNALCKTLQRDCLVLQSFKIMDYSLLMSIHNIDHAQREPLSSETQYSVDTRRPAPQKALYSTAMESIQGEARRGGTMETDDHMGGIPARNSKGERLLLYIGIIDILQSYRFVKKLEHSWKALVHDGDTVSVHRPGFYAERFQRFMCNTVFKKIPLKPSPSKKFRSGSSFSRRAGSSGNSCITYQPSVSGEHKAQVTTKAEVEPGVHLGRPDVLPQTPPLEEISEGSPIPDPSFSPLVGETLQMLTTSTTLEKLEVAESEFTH

Compound in the experiment: Cc1cnc(Nc2ccc(OCCN3CCCC3)cc2)nc1Nc1cccc(S(=O)(=O)NC(C)(C)C)c1 [Fedratinib]
The experiment can be described thus: percent of DMSO control binding (KINOMEscan); higher = weaker binding / less inhibition; extreme values may be limits of the assay. The conditions noted are these: concentration: 100 nM.
“RPS6KA4(Kin.Dom.2-C-terminal) (UniProt O75676)”: the “percent of DMSO control binding” value came out at 39%.
Under PIKFYVE (UniProt Q9Y2I7) stands 83%; under LKB1 (UniProt Q15831), 40%; under CAMKK2 (UniProt Q96RR4), 100%.
Under EGFR(T790M) (UniProt P00533) stands 100%; under ZAK (UniProt Q9NYL2), 81%; under MTOR (UniProt P42345), 87%.
Turning to BMPR2 (UniProt Q13873), the “percent of DMSO control binding” value was 68%.
The result for ERK3 (UniProt Q16659) reads 100%; that for MLK2 (UniProt Q02779), 78%; that for “RPS6KA5(Kin.Dom.1-N-terminal) (UniProt O75582)”, 100%.
The result for PIK4CB (UniProt Q9UBF8) reads 97%.
Under RSK3(Kin.Dom.1-N-terminal) stands 100%; under SYK (UniProt P43405), 100%.
Take EPHB1 (UniProt P54762): the “percent of DMSO control binding” value is 100%.
Under EGFR(G719S) (UniProt P00533) stands 99%; under CDK9 (UniProt P50750), 97%; under HIPK2 (UniProt Q9H2X6), 79%.
The result for AMPK-alpha1 (UniProt Q13131) reads 100%; that for “RSK1(Kin.Dom.2-C-terminal) (UniProt Q15418)”, 93%; that for ACVR2A (UniProt P27037), 100%.
Under EGFR(G719C) (UniProt P00533) stands 100%; under ALK(C1156Y) (UniProt Q9UM73), 57%.
With INSRR (UniProt P14616), the “percent of DMSO control binding” value turned out to be 100%.
The result for LYN (UniProt P07948) reads 100%; that for SRMS (UniProt Q9H3Y6), 70%.
The result for FGFR4 (UniProt P22455) reads 100%; that for MAP3K4 (UniProt Q9Y6R4), 77%.
The result for HCK (UniProt P08631) reads 100%.
With EPHA1 (UniProt P21709), the “percent of DMSO control binding” value was 60%.
Take PIP5K1A (UniProt Q99755): the “percent of DMSO control binding” value worked out at 17%.
Under PIK3CD (UniProt O00329) stands 75%.
The result for ROCK1 (UniProt Q13464) reads 40%; that for “RPS6KA5(Kin.Dom.2-C-terminal) (UniProt O75582)”, 97%; that for BTK (UniProt Q06187), 87%.
The result for BRK (UniProt Q13882) reads 87%; that for MYLK2 (UniProt Q9H1R3), 100%.
